# Rab9 prom act: activates the Rab9 promoter | Potency, µM (highest dose often 9.22 µM), for the others: at the highest dose activation, negative = inhibition, most hits filed as activators | 320,000 tested, 2.8% active | Huh7 Rab9 promoter-luciferase reporter, luminescence, 24 h; further: % of control where 0% means no effect; nearly all actives have a fitted effect of over 60% in size
#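 Promoter activation is measured as luciferase luminescence in Huh7 cells stably transfected with a Rab9 promoter–luciferase construct, following 24 h compound exposure at 37 °C and 10 min reagent incubation at ambient temperature.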
# ELG1 genotox: induces genotoxicity in HEK293T cells with luciferase-tagged ELG1; HEK293T ELG1-luciferase reporter, luminescence, 16 h; Potency, µM (series often up to 46 µM), without a hit: at the top dose activity change, positive = activation, actives largely listed as activators; 330,000 tested, 1.3% active; further: % of control where 0% means no effect; nearly all actives have a fitted effect of over 60% in size
#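 Genotoxicity was scored as increased ELG1-luciferase reporter signal, measured by ONE-Glo luminescence (30 min, room temperature). Compound or vehicle exposure of the HEK293T reporter cells lasted 16 hr at 37°C.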
# SMN2 splice enh: enhancers of SMN2 splice variant expression; Potency, µM (top dose mostly 46.1 µM), inactives show at the highest dose activity change, positive = activation, most hits filed as activators; 210,000 tested, 2.8% active; HEK293 SMN2-luciferase splicing reporter, luminescence, 30-36 h; AID 1458; further: % of control where 0% means no effect; nearly all actives have a fitted effect of over 55% in size
#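 HEK293 cells carry an SMN2 minigene-luciferase reporter in which exon 7 inclusion puts luciferase in frame. Cells were seeded at 2000 cells/well, attached for 10-12 hours, then exposed to compounds for 30-36 hours at 37C before ONE-Glo luminescence.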
# ELG1 DNA repair: inhibitors of ELG1-dependent DNA repair in HEK293T cells. 330,000 tested, 2.3% active. AID 504467. Potency, µM (highest dose often 46.1 µM), inactives show at the top dose activity change, negative = inhibition, actives largely listed as inhibitors. HEK293T ELG1-luciferase reporter, luminescence, 16 h; DNA damage induced by 5-fluorouridine; further: on the % scale 0 is the no-effect control and ±100 the full control effect; nearly all actives have a fitted effect of over 55% in size
#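 5-Fluorouridine DNA damage + compound/DMSO, 2,000 cells/well, 16 h, 37 °C/5% CO2. ONE-Glo, 30 min RT, luminescence. Readout = decrease in reporter signal.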
# NPC1 prom act: activators of NPC1 promoter | Huh7 NPC1 promoter luciferase reporter, 24 h | Potency, µM (doses to about 9.22 µM), for the others: at the highest dose activation, usual class: activators | 320,000 tested, 2.4% active | AID 485313; further: % of control where 0% means no effect; nearly all actives have a fitted effect of over 60% in size
#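 Huh7 cells stably carrying NPC1 promoter–luciferase, plated in Opti-MEM with 10% FBS for 2 h, were exposed to compound in DMSO for 24 h at 37 °C; luciferase reagent was added for 10 min and luminescence read.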
# FLuc counter: counter-screen for miR-21 project: firefly luciferase inhibitors or activators | AID 588342 | P08659 | purified FLuc, Km substrates, luminescence inhibition | Potency, µM (titrated, usually from 57.5 µM), for inactives: top-dose activity change, negative = inhibition, hits mostly inhibitors | 360,000 tested, 6.9% active;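 further: plate controls were vehicle for no effect and reference inhibitor for full effect; nearly all actives have a fitted effect of over 55% in size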
# Target sequence (P08659 whole entry, looked up): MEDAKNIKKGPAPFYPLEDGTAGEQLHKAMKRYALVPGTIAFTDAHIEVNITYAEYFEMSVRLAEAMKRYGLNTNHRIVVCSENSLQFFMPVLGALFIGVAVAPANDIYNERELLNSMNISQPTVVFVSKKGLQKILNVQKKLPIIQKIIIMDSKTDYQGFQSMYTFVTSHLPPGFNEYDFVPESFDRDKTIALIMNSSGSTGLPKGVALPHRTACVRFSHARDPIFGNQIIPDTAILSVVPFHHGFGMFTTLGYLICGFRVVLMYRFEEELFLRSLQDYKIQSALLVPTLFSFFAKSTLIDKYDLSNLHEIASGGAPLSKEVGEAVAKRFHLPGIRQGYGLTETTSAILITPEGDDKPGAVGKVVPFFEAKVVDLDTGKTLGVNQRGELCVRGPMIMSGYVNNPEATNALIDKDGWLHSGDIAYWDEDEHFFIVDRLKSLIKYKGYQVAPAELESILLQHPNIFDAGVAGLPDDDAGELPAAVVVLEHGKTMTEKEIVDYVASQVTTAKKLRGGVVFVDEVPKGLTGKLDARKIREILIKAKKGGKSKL
#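 Biochemical qHTS of compounds, final roughly 60 µM downward over six points, against 10 nM purified firefly luciferase using Km concentrations of substrates (10 uM D-luciferin, 10 uM ATP) in Tris acetate pH 7.5 buffer; luminescence output.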
# Numbers without * were called inactive; ? = inconclusive; · = no result shown; [ ] = another dose, or the depositor's remark. In the library only some 9.2% were active in any assay of this set; here they are far more common. The call rests on the fitted dose curve; in most records, active means well fitted curve in the direction sought with a large enough effect; inconclusive means small, poorly fitted or top-dose-only effect, or another doubt; inactive means no such curve, though single readings can be large; an effect the other way counts as inactive or inconclusive. Potency means the concentration at half of the fitted maximal effect.
SMILES,Rab9 prom act,ELG1 genotox,SMN2 splice enh,ELG1 DNA repair,NPC1 prom act,FLuc counter
N#C/C(=C\c1ccc(-c2cc(Cl)ccc2Cl)o1)C(=O)Nc1cccc2ncccc12,-17%[46.1 µM],·,·,·,-5%[46.1 µM],·
CN1CCN(c2ccc(NC(=O)c3ccc(-c4ccc(Cl)cc4)o3)cc2)CC1,0%,-11%,·,?,2%,24µM*
Cc1ccc(N=Cc2ccc(N(C)C)cc2)cc1,-2%,0%,-7%,14%,1%,?
Nc1c(C(=O)N/N=C/c2cccnc2)oc2nc(-c3ccccc3)cc(-c3ccco3)c12,-6%,2%,·,7.3µM*,-4%,-1%
CCc1ccc(NC(=O)C2CCCN(S(=O)(=O)c3ccc(F)cc3)C2)cc1 (stereo not given),·,·,-8%,·,·,-7%
Cc1ccc(S(=O)(=O)Oc2ccccc2N2C(=O)C3C4CCC(C4)C3C2=O)cc1 (stereo not given),-7%,1%,·,17%,-3%,5%
Cc1c(NC(=O)/C(C#N)=C\c2cccs2)c(=O)n(-c2ccccc2)n1C,-7%,2%,15%,6%,-2%,-5%
Nc1nc(NC(=O)c2ccccc2Cl)nn1-c1ccccc1,22%,5%,·,?,2%,-19%
COC1=C(Nc2ccc(OC)cc2)C(=O)c2ccccc2C1=O,?,4%,?,28%,28%,19µM*
Cc1ccc(NC(=O)CCNC(=O)Cn2ccc3ccccc3c2=O)cc1F,?,?,·,26%,29%,17µM*
Cc1cc[n+](CC(=O)c2cc3ccccc3oc2=O)cc1,25%,15%,-2%,?,1%,24µM*
COc1cc(Cl)c(C)cc1NC(=O)c1ccc2c(c1)OCO2,?,6%,·,?,?,-17%
Cc1cccc(Cn2c(SCc3ccc(C(=O)NCc4cccs4)cc3)nc3cccnc32)c1,·,·,·,·,·,-15%
COc1ccc(-c2noc(CCC(=O)N3CCN(c4cccc(OC)c4)CC3)n2)cc1,·,-7%,·,26µM*,·,·
CCCOc1cccc(C(=O)Nc2cccc(NC(=O)c3ccco3)c2)c1,-6%,-3%,8%,-23%,-3%,17µM*
COC(=O)CN1C(=O)S/C(=C/c2cc(C)n(C)c2C)C1=O,3.5µM*,?,27%,?,4µM*,9.5µM*
OC(COc1ccc(OCc2ccccc2)cc1)CN1CCCCC1 (stereo not given),?,16µM*,28%,?,30%,?
O=C(CN1CCN(S(=O)(=O)c2ccccc2)CC1)N1CCc2ccccc21,-6%,1%,·,-5%,-6%,4%
Clc1ccc2nc(N3CCCCC3)[nH]c2c1,1.4µM*,2.1µM*,14µM*,?,1.6µM*,4.8µM*
CCCc1cc(=O)n2c([nH]c3ccccc32)c1C#N,?,1%,-3%,?,20%,6.7µM*
Cc1ccc(Nc2nc(COC(=O)C3CC3)cs2)cc1,3.2µM*,?,?,?,?,4.3µM*
Cc1onc(C(=O)Nc2sc3c(c2C#N)CCCC3)c1[N+](=O)[O-],?,7%,·,-3%,3%,13µM*
Cc1ccc2c(c1)COc1c3ccc(C(=O)N4CCOCC4)cc3nn1-2,1.6µM*,16µM*,·,?,2.5µM*,9.5µM*
N#C/C(=C\c1ccc(F)cc1)c1nc(-c2ccco2)cs1,?,?,17%,?,?,2.7µM*
O=C(CSc1nc(-c2ccco2)nc2cc(=O)[nH]n12)Nc1ccc(F)cc1,·,·,·,·,·,-16%
SMILES,Rab9 prom act,ELG1 genotox,SMN2 splice enh,ELG1 DNA repair,NPC1 prom act,FLuc counter
COc1cc(C(c2c(C)[nH][nH]c2=O)c2c(C)[nH][nH]c2=O)ccc1OCc1ccc([N+](=O)[O-])cc1,0%,18µM*,18µM*,?,19%,-20%
COC(CNC(=O)c1cccnc1)OC,-3%,0%,·,-1%,-6%,0%
O=C(COC(=O)CC1CC2CCC1C2)NCc1ccc(F)cc1 (stereo not given),·,1%,·,?,·,·
Cc1csc2nc(CSc3nc4ccccc4o3)cn12,?,?,13%,?,4µM*,21µM*
Cc1ccc(/C=c2/sc3n(c2=O)CCCN=3)o1,2.8µM*,?,13µM*,?,?,15µM*
c1ccc(CSc2ccc(-c3cccnc3)nn2)cc1,?,13%,?,?,?,21µM*
Cc1cc(Cl)c(S(=O)(=O)N2CCN(c3ccc(F)cc3)CC2)cc1OCC(N)=O,-31%,-7%,-30%,?,-16%,-3%
COc1ccc(-n2c(C)cc(/C=C3\C(=N)N4N=C(CC(=O)N5CCOCC5)SC4=NC3=O)c2C)cc1,0%,6%,·,7%,-2%,?
Cc1nc2c(C(=O)NCc3ccc4c(c3)OCO4)cnn2c(C)c1Cc1ccc(F)cc1Cl,-1%,-10%,-15%,21µM*,1%,1%
C[C@H](CCC(=O)NN)[C@@H]1CC[C@@H]2[C@H]3CC[C@H]4C[C@@H](O)CC[C@@]4(C)[C@@H]3CC[C@]21C,·,·,-3%[9.22 µM],·,·,·
Cc1cccc(Nc2nc(-c3sc(C)nc3C)cs2)c1,?,?,·,?,?,19µM*
Cc1ccc2oc(C(=O)Nc3c(C(=O)Nc4ccccc4)oc4ccccc34)cc(=O)c2c1,·,·,3%,·,·,1%
NC(=O)c1ccccc1OCC(=O)Nc1ccc2c(c1)CCC2,?,6%,·,?,22%,15µM*
Cc1cccn2c(=O)cc(CSc3nnc(NC(=O)COc4ccccc4)s3)nc12,0%,·,·,·,5%,?
COc1ccc(OC)c(NC(=S)N2c3ccccc3CC2C)c1 (stereo not given),-4%,-10%,·,18µM*,-3%,-19%
Cn1c(=O)cc(OCCCC(=O)NC2CCCC2)c2ccccc21,-2%,?,16µM*,?,-3%,1%
CCCn1c(=O)c(C(=O)Nc2ncccc2C)c(O)c2ccccc21,-2%,-5%,-19%,-6%,0%,-3%
